Results from PubChem BioAssay (Tox21).
Records with an inconclusive call do not appear. A call without a number means that no potency is given here. Active and inactive are the calls of the source. Calls follow the shape of the full dose curve.

Legend:
[1] = target: Acetylcholinesterase (Homo sapiens) (UniProt P22303); assay: Acetylcholinesterase (AChE) small molecule antagonists: enzyme-based qHTS assay (AID 1347397); details: Potency: AChE enzyme activity inhibition; outcome: AChE enzyme activity inhibition; also: nearly all actives have a fitted effect of over 55% in size
Sequence of Acetylcholinesterase (Homo sapiens) (P22303 whole entry, looked up): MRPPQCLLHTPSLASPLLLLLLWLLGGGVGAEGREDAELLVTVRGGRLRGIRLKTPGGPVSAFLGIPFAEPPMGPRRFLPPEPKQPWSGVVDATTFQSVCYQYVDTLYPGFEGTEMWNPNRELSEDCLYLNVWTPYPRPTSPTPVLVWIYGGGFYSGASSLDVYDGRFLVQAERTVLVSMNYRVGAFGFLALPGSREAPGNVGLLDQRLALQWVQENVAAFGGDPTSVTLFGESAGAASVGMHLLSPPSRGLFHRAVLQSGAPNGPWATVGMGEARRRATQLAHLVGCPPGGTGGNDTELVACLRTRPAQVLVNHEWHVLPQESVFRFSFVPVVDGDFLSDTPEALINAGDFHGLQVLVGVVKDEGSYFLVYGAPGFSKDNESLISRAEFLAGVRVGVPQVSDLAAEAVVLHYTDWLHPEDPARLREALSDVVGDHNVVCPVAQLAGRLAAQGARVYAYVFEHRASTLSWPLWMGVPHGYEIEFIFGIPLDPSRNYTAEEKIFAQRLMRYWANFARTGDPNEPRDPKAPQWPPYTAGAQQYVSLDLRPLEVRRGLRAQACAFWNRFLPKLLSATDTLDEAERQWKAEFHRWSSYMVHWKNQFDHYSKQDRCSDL
Summary of the method: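 Recombinant human AChE (50 mU/mL) preincubated with compound 30 min at room temperature; acetylthiocholine plus DTNB then added, and thiocholine formation read colorimetrically after 10 min at room temperature. DMSO served as vehicle control.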

[2] = target: Acetylcholinesterase (Homo sapiens) (UniProt P22303); assay: Acetylcholinesterase (AChE) small molecule antagonists: fluorescence cell-based qHTS assay (AID 1347398); details: Potency: AChE activity; outcome: AChE activity; also: nearly all actives have a fitted effect of over 50% in size
Summary of the method: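 SH-SY5Y cells (2000/well), attached overnight, incubated with compound 30 min at 37 C. Acetylthiocholine plus Thiolite Green then added for 40 min at room temperature. Thiocholine fluorescence (Ex/Em 490/520 nm) reports cellular AChE activity.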

[3] = target: Acetylcholinesterase (Homo sapiens) (UniProt P22303); assay: Acetylcholinesterase (AChE) small molecule antagonists: enzyme-based qHTS assay with human liver microsomes (AID 1347399); details: Potency: qHTS inhibition; outcome: qHTS inhibition; also: nearly all actives have a fitted effect of over 60% in size
Summary of the method: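 Recombinant human AChE (50 mU/mL in the enzyme mix) and human liver microsomes (0.25 mg/mL final) were preincubated with compound and NADPH (0.25 mg/mL final) for 30 min at 37 C. Acetylthiocholine/DTNB was then added; thiocholine was read colorimetrically after 10 min at room temperature.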

Row | SMILES | Potency [1] | Potency [2] | Potency [3]
1 | Cc1cc(=O)oc2cc(O[C@@H]3SC[C@@H](O)[C@H](O)[C@H]3O)ccc12 | inactive |  | 
2 | CCN(CC)C(=O)/C(C#N)=C/c1cc(O)c(O)c([N+](=O)[O-])c1 | inactive | inactive | inactive
3 | CCCCCCOC(=O)CC(CC(=O)OCCCCCC)(OC(=O)CCC)C(=O)OCCCCCC | inactive | inactive | inactive
4 | O=C(OOC(=O)c1ccccc1)c1ccccc1 | inactive | inactive | inactive
5 | Nc1ccc(S(=O)(=O)Nc2ccccc2)cc1 | inactive | inactive | inactive
6 | COC(=O)c1cc(Cl)ccc1[N+](=O)[O-] | inactive | inactive | inactive
7 | c1ccc(-c2nn[nH]n2)cc1 | inactive | inactive | inactive
8 | O=P(O)(O)Oc1ccccc1 | inactive | inactive | inactive
9 | O=C1c2ccccc2S(=O)(=O)N1CCCCN1CCN(c2ncccn2)CC1 | inactive | inactive | inactive
10 | CCCOC(=O)c1c(Cl)c(Cl)c(Cl)c(Cl)c1C(=O)OCCC | inactive | inactive | inactive
11 | N=C(N)c1ccc(OCCCOc2ccc(C(=N)N)cc2)cc1 | inactive | inactive | inactive
12 | N#CCc1cccc(C(F)(F)F)c1 | inactive | inactive | inactive
13 | CN(C)CCOCCN(C)CCO | inactive | inactive | inactive
14 | Cc1ccc(N)cc1O | inactive | inactive | 
15 | C=CC(C)C#N (stereo not given) | inactive | inactive | inactive
16 | O=C(/C=C/c1ccc(O)c(O)c1)O[C@@H]1C[C@@](OC(=O)/C=C/c2ccc(O)c(O)c2)(C(=O)O)C[C@@H](O)[C@@H]1O | inactive | inactive | inactive
